The supplement of paper PMC11001985
A number with no mark means an inactive call.

What follows are targets tested with C#CCNC(=O)CCSSCCC(=O)NCCc1ccc(C=O)c(C=O)c1 (assay: lysine labeling ratio R10:1 (500 µM / 50 µM probe), SILAC-ABPP in living cells; higher = lower intrinsic lysine reactivity toward the probe, active = 2 or less). Conditions: HeLa; probe concentrations 500 vs 50 µM.
Procedure, shortened: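 With forward and reverse label swaps, light and heavy SILAC HeLa cells, alive and in PBS at room temperature, were exposed to either 500 µM or 50 µM of an alkyne-tagged lysine probe bearing a disulfide link. After mixing, lysates were clicked to biotin-azide, cut with trypsin, pulled down on neutravidin, freed with DTT, alkylated and analysed on a TIMS-TOF Pro by LC-MS/MS. The per-lysine value R is the median over forward and reverse replicates of the filtered median high-probe/low-probe MS1 peptide ratio. It is capped at 20.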

Sequence of UniProt Q07954 (Q07954 whole entry): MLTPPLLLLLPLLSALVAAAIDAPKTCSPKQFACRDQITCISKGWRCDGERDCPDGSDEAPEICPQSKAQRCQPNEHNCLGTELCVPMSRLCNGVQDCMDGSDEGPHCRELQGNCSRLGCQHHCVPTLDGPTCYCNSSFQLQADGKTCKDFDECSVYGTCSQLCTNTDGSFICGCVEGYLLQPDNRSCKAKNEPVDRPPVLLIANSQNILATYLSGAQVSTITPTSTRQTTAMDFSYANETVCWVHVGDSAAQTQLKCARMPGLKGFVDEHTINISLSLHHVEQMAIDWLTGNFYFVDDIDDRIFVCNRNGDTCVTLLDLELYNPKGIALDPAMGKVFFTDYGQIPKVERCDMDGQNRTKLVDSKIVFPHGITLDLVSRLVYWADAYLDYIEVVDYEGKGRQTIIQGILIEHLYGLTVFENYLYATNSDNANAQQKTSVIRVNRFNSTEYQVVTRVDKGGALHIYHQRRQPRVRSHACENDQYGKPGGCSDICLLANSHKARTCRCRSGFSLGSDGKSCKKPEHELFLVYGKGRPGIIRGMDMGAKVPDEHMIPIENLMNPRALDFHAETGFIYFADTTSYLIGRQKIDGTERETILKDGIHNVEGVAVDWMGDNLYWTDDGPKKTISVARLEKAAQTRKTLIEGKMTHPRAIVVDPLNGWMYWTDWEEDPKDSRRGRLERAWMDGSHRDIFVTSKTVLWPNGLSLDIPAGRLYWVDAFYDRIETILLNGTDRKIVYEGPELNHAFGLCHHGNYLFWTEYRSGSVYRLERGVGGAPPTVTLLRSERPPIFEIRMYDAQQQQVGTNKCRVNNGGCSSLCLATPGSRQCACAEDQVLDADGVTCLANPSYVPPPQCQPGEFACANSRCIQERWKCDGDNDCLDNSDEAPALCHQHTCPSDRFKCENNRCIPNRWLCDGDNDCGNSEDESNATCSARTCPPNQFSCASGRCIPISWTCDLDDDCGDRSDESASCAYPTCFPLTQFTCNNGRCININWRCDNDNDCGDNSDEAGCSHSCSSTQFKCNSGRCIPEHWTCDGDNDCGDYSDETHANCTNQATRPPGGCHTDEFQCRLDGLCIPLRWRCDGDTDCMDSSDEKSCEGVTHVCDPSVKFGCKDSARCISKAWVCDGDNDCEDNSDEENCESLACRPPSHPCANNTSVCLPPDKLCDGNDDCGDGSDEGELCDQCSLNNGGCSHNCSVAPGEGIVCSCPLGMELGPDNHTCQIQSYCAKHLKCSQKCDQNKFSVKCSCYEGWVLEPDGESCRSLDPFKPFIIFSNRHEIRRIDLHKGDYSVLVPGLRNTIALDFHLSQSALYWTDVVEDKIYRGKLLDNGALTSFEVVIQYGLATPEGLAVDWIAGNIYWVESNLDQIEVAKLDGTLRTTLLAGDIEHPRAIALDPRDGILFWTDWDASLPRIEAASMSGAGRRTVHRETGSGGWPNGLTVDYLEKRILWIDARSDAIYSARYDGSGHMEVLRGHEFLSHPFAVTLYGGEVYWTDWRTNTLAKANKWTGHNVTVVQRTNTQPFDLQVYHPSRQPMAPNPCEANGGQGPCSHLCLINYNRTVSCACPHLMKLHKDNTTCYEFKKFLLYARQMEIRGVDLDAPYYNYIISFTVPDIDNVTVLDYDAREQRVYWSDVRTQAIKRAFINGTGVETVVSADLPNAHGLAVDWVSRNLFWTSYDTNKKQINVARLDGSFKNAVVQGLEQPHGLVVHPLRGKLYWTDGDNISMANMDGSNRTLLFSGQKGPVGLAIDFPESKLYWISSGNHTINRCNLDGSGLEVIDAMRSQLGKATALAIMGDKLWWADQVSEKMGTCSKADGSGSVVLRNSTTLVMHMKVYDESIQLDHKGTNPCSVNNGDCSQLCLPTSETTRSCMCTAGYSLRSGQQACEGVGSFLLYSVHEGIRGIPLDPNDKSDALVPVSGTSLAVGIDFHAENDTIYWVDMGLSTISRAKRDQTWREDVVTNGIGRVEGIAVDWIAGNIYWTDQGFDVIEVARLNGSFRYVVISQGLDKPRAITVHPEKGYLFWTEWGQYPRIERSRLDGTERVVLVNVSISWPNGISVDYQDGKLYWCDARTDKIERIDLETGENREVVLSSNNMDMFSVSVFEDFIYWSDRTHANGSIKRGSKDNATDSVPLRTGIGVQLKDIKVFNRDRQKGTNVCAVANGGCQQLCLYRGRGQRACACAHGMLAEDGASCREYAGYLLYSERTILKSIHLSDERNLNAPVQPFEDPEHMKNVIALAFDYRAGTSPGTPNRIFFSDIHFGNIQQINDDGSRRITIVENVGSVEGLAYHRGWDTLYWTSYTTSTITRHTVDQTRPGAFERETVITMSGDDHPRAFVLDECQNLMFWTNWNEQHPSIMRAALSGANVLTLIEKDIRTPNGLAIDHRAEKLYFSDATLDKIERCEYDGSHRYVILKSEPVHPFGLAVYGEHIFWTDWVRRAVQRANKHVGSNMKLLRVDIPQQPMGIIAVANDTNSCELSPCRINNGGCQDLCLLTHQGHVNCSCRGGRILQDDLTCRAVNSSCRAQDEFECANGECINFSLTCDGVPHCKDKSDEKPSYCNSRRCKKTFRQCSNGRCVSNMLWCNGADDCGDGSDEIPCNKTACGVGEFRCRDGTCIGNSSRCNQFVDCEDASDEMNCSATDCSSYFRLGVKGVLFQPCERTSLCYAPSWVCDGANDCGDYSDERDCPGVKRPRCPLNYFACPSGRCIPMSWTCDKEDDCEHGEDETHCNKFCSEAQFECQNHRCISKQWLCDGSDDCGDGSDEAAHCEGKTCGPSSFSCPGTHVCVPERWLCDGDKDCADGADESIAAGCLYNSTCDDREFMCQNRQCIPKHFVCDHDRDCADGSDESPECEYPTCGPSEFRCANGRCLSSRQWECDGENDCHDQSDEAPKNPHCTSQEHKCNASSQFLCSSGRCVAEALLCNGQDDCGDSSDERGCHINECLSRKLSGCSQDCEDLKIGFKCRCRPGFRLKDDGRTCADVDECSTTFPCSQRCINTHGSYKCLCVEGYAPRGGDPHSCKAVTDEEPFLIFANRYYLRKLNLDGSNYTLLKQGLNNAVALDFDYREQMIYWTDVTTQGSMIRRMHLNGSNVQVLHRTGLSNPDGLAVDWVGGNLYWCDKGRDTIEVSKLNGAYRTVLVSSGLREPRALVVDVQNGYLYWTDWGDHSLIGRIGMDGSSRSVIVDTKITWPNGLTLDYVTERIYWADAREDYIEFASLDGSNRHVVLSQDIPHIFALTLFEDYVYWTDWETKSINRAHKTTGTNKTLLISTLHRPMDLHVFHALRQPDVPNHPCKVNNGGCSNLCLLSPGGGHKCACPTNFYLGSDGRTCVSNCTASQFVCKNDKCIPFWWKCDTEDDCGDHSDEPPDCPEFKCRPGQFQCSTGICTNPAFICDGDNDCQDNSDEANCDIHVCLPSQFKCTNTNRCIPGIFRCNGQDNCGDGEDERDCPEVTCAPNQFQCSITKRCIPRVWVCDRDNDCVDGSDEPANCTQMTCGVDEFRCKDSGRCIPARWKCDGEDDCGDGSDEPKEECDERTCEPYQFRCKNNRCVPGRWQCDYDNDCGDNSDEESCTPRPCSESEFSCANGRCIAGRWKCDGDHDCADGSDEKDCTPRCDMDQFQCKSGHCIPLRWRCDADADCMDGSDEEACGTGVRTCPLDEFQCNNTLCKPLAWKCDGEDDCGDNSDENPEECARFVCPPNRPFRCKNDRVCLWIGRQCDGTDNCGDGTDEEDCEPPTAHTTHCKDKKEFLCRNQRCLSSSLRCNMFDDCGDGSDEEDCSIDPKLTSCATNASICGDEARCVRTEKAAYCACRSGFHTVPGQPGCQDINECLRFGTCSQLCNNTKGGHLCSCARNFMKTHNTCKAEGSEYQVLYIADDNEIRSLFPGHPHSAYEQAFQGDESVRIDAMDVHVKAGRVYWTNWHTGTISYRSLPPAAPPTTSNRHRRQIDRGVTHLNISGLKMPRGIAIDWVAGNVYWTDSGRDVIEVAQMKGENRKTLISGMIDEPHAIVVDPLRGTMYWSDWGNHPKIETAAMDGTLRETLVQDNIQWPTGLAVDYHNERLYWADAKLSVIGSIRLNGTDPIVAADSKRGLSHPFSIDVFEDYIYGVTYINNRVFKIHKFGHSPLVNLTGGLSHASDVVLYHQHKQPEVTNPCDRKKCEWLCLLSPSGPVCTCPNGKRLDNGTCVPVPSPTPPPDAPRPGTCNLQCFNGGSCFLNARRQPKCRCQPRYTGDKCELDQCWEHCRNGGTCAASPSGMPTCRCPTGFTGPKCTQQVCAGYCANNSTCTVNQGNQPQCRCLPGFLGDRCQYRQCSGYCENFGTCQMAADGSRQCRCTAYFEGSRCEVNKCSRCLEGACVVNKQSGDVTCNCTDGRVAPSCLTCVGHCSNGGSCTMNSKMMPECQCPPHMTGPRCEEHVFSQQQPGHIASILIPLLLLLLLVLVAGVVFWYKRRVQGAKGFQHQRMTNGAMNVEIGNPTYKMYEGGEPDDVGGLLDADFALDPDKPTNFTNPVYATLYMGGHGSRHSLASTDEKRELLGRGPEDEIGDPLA
Sequence of UniProt Q9Y230 (Q9Y230 whole entry): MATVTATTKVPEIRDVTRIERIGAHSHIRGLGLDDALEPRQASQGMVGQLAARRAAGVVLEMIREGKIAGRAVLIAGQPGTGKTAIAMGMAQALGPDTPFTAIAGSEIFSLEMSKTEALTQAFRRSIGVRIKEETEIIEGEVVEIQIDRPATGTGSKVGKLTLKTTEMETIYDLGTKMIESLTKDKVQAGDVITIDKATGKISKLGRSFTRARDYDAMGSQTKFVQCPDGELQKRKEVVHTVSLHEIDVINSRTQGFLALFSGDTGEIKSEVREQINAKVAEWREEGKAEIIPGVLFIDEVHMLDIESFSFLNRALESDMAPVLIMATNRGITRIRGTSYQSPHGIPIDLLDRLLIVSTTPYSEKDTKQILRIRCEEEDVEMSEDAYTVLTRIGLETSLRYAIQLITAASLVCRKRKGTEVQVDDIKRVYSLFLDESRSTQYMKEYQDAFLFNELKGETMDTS

Target	lysine labeling ratio R10:1
SURF4 (lysine site: K154) (UniProt O15260)	4.16
EGFR (lysine site: K133) (UniProt P00533)	1.08 (active)
ALDOA (lysine site: K42) (UniProt P04075)	3
ENG (lysine site: K402) (UniProt P17813)	2.25
ITGB5 (lysine site: K163) (UniProt P18084)	2.53
UniProt P62826 (lysine site: K99)	2.78
UniProt P62750 (lysine site: K152)	4.64
ADAM9 (lysine site: K368) (UniProt Q13443)	3.66
LTF (lysine site: K476) (UniProt P02788)	0.862 (active)
TFRC (lysine site: K439) (UniProt P02786)	2.93
EDIL3 (lysine site: K106) (UniProt O43854)	2.57
UniProt Q15149 (lysine site: K3285)	4.73
XRCC6 (lysine site: K299) (UniProt P12956)	1.09 (active)
EPCAM (lysine site: K155) (UniProt P16422)	2.33
NUMA1 (lysine site: K891) (UniProt Q14980)	1.87 (active)
RUVBL2 (lysine site: K427) (UniProt Q9Y230)	2.02
CTNNA1 (lysine site: K199) (UniProt P35221)	1.43 (active)
CCT8 (lysine site: K326) (UniProt P50990)	3.67
UniProt Q15149 (lysine site: K1774)	8.57
UniProt P06576 (lysine site: K264)	4.08

Target	lysine labeling ratio R10:1
CAPZB (lysine site: K95) (UniProt P47756)	3.24
CSRP1 (lysine site: K112) (UniProt P21291)	1.46 (active)
CD55 (lysine site: K160) (UniProt P08174)	1.09 (active)
LRP1 (lysine site: K458) (UniProt Q07954)	2.56
SPTAN1 (lysine site: K1432) (UniProt Q13813)	0.77 (active)
FRAS1 (lysine site: K211) (UniProt Q86XX4)	1.36 (active)
TGFBI (lysine site: K676) (UniProt Q15582)	3.4
PAICS (lysine site: K286) (UniProt P22234)	1.42 (active)
HSPA9 (lysine site: K567) (UniProt P38646)	2.96
PTPRM (lysine site: K231) (UniProt P28827)	1.53 (active)
PSMC3 (lysine site: K372) (UniProt P17980)	2.19
GPC1 (lysine site: K347) (UniProt P35052)	4.46
PLOD2 (lysine site: K89) (UniProt O00469)	1.37 (active)
RPS19 (lysine site: K77) (UniProt P39019)	2.89
TNPO1 (lysine site: K889) (UniProt Q92973)	1.09 (active)
FLNA (lysine site: K2025) (UniProt P21333)	3.25
LRP1 (lysine site: K2009) (UniProt Q07954)	3.1
MYH9 (lysine site: K760) (UniProt P35579)	3.31
FAT1 (lysine site: K894) (UniProt Q14517)	2.53
UniProt O60245 (lysine site: K310)	2.88
